In the supplement of paper PMC8728848:
This is one part of a sample in which the strongest signals are shown more often than they occur.

Experiments:
Assay in all cases: glycan array binding signal (z-score within array); higher = stronger binding
Conditions in all cases: glycan notation: IUPAC condensed, linker removed
[1] = molecular target: Fuc(a1-2)Gal(b1-3)GalNAc(a1-3)[Fuc(a1-2)]Gal(b1-4)Glc
Outline: (§1)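 Columns mapping to the same glycan were averaged after glycan names were converted to IUPAC-condensed notation. The data come from 3228 arrays in the Consortium for Functional Glycomics database, limited to those with an available protein sequence. Binding is reported as a within-array Z-score averaged across arrays of one protein sequence and across linkers.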

[2] = molecular target: Fuc(a1-2)Gal(b1-3)GlcNAc(b1-2)Man(a1-3)[Fuc(a1-2)Gal(b1-3)GlcNAc(b1-2)Man(a1-6)]Man(b1-4)GlcNAc(b1-4)[Fuc(a1-6)]GlcNAc
Outline: as §1

[3] = molecular target: Fuc(a1-2)Gal(b1-4)GlcNAc(b1-3)Gal(b1-4)GlcNAc
Outline: as §1

[4] = molecular target: Fuc(a1-2)Gal(b1-4)GlcNAc(b1-3)Gal(b1-4)GlcNAc(b1-2)Man(a1-3)[Fuc(a1-2)Gal(b1-4)GlcNAc(b1-3)Gal(b1-4)GlcNAc(b1-2)Man(a1-6)]Man(b1-4)GlcNAc(b1-4)GlcNAc
Outline: as §1

[5] = molecular target: Fuc(a1-2)Gal(b1-4)GlcNAc(b1-3)GalNAc
Outline: as §1

[6] = molecular target: Fuc(a1-2)Gal(b1-4)GlcNAc(b1-6)GalNAc
Outline: as §1

[7] = molecular target: Fuc(a1-2)Gal(b1-4)GlcNAc6S
Outline: as §1

[8] = molecular target: Fuc(a1-2)[GalNAc(a1-3)]Gal(b1-3)GalNAc(a1-3)[Fuc(a1-2)]Gal(b1-4)GlcNAc
Outline: as §1

[9] = molecular target: Fuc(a1-2)[GalNAc(a1-3)]Gal(b1-4)GlcNAc(b1-2)Man(a1-3)[Fuc(a1-2)[GalNAc(a1-3)]Gal(b1-4)GlcNAc(b1-2)Man(a1-6)]Man(b1-4)GlcNAc(b1-4)[Fuc(a1-6)]GlcNAc
Outline: as §1

[10] = molecular target: Fuc(a1-2)[GalNAc(a1-3)]Gal(b1-4)[Fuc(a1-3)]GlcNAc(b1-3)GalNAc
Outline: as §1

[11] = molecular target: Fuc(a1-3)[Gal(b1-4)]GlcNAc(b1-2)Man(a1-3)[Fuc(a1-3)[Gal(b1-4)]GlcNAc(b1-2)Man(a1-6)]Man(b1-4)GlcNAc(b1-4)[Fuc(a1-6)]GlcNAc
Outline: as §1

[12] = molecular target: Fuc(a1-3)[Gal(b1-4)]GlcNAc(b1-3)Gal(b1-3)[Fuc(a1-4)]GlcNAc
Outline: as §1

[13] = molecular target: Fuc(b1-3)GlcNAc
Outline: as §1

[14] = molecular target: Gal(a1-4)Gal(b1-4)Glc
Outline: as §1

[15] = molecular target: Gal(b1-3)Gal
Outline: as §1

[16] = molecular target: Gal(b1-3)Gal(b1-4)GlcNAc
Outline: as §1

[17] = molecular target: Gal(b1-3)GalNAc(a1-3)[Fuc(a1-2)]Gal(b1-4)Glc
Outline: as §1

[18] = molecular target: Gal(b1-3)GalNAc(b1-3)Gal
Outline: as §1

[19] = molecular target: Gal(b1-3)GalNAc(b1-4)Gal(b1-4)Glc
Outline: as §1

[20] = molecular target: Gal(b1-3)GlcNAc(b1-2)Man(a1-3)[Gal(b1-3)GlcNAc(b1-2)Man(a1-6)]Man(b1-4)GlcNAc(b1-4)GlcNAc
Outline: as §1

[21] = molecular target: Gal(b1-3)GlcNAc(b1-3)Gal(b1-4)[Fuc(a1-3)]GlcNAc
Outline: as §1

[22] = molecular target: Gal(b1-3)[Fuc(a1-4)]GlcNAc(b1-2)Man(a1-3)[Gal(b1-3)[Fuc(a1-4)]GlcNAc(b1-2)Man(a1-6)]Man(b1-4)GlcNAc(b1-4)[Fuc(a1-6)]GlcNAc
Outline: as §1

[23] = molecular target: Gal(b1-3)[Neu5Ac(a2-6)]GalNAc
Outline: as §1

[24] = molecular target: Gal(b1-4)GlcNAc(b1-3)Gal(b1-4)GlcNAc(b1-2)Man(a1-3)[Gal(b1-4)GlcNAc(b1-3)Gal(b1-4)GlcNAc(b1-2)Man(a1-6)]Man(b1-4)GlcNAc(b1-4)GlcNAc
Outline: as §1

[25] = molecular target: Gal(b1-4)GlcNAc(b1-3)Gal(b1-4)GlcNAc(b1-3)Gal(b1-4)GlcNAc(b1-3)Gal(b1-4)GlcNAc(b1-2)[Gal(b1-4)GlcNAc(b1-3)Gal(b1-4)GlcNAc(b1-3)Gal(b1-4)GlcNAc(b1-3)Gal(b1-4)GlcNAc(b1-6)]Man(a1-6)[Gal(b1-4)GlcNAc(b1-3)Gal(b1-4)GlcNAc(b1-3)Gal(b1-4)GlcNAc(b1-3)Gal(b1-4)GlcNAc(b1-2)Man(a1-3)]Man(b1-4)GlcNAc(b1-4)[Fuc(a1-6)]GlcNAc
Outline: as §1

[26] = molecular target: Gal(b1-4)GlcNAc(b1-3)Gal(b1-4)GlcNAc(b1-3)GalNAc
Outline: as §1

[27] = molecular target: Gal(b1-4)GlcNAc(b1-3)Gal(b1-4)[Fuc(a1-3)]GlcNAc(b1-3)Gal(b1-4)[Fuc(a1-3)]GlcNAc
Outline: as §1

[28] = molecular target: Gal(b1-4)GlcNAc(b1-3)[Gal(b1-4)GlcNAc(b1-6)]Gal(b1-4)GlcNAc
Outline: as §1

[29] = molecular target: Gal3S(b1-4)[Fuc(a1-3)]GlcNAc
Outline: as §1

[30] = molecular target: GlcA(b1-3)GlcNAc
Outline: as §1

[31] = molecular target: GlcNAc(a1-4)Gal(b1-4)GlcNAc(b1-3)Gal(b1-4)Glc
Outline: as §1

[32] = molecular target: GlcNAc(b1-2)[GlcNAc(b1-4)]Man(a1-3)[GlcNAc(b1-4)][GlcNAc(b1-2)[GlcNAc(b1-6)]Man(a1-6)]Man(b1-4)GlcNAc(b1-4)[Fuc(a1-6)]GlcNAc
Outline: as §1

[33] = molecular target: GlcNAc(b1-3)Gal(b1-4)GlcNAc(b1-3)Gal(b1-4)GlcNAc(b1-2)Man(a1-3)[GlcNAc(b1-3)Gal(b1-4)GlcNAc(b1-3)Gal(b1-4)GlcNAc(b1-2)Man(a1-6)]Man(b1-4)GlcNAc(b1-4)GlcNAc
Outline: as §1

[34] = molecular target: GlcNAc(b1-3)Gal(b1-4)GlcNAc(b1-3)Gal(b1-4)GlcNAc(b1-3)Gal(b1-4)GlcNAc(b1-3)Gal(b1-4)GlcNAc(b1-2)Man(a1-3)[GlcNAc(b1-3)Gal(b1-4)GlcNAc(b1-3)Gal(b1-4)GlcNAc(b1-3)Gal(b1-4)GlcNAc(b1-3)Gal(b1-4)GlcNAc(b1-2)Man(a1-6)]Man(b1-4)GlcNAc(b1-4)GlcNAc
Outline: as §1

[35] = molecular target: GlcNAc(b1-3)[GlcNAc(b1-6)]Gal(b1-4)GlcNAc
Outline: as §1

[36] = molecular target: GlcNAc(b1-4)GlcNAc(b1-4)GlcNAc(b1-4)GlcNAc(b1-4)GlcNAc(b1-4)GlcNAc
Outline: as §1

[37] = molecular target: Kdn(a2-3)Gal(b1-3)GlcNAc
Outline: as §1

[38] = molecular target: Man(a1-3)[Man(a1-6)]Man(a1-6)[Man(a1-3)]Man(b1-4)GlcNAc(b1-4)GlcNAc
Outline: as §1

[39] = molecular target: Neu5Ac(a2-3)Gal(b1-3)GalNAc(b1-4)[Neu5Ac(a2-8)Neu5Ac(a2-3)]Gal(b1-4)Glc
Outline: as §1

[40] = molecular target: Neu5Ac(a2-3)Gal(b1-3)GalNAc6S
Outline: as §1

[41] = molecular target: Neu5Ac(a2-3)Gal(b1-3)GlcNAc(b1-3)Gal(b1-4)GlcNAc
Outline: as §1

[42] = molecular target: Neu5Ac(a2-3)Gal(b1-3)[Fuc(a1-4)]GlcNAc
Outline: as §1

[43] = molecular target: Neu5Ac(a2-3)Gal(b1-4)GlcNAc(b1-2)Man(a1-3)[Neu5Ac(a2-3)Gal(b1-4)GlcNAc(b1-2)Man(a1-6)]Man(b1-4)GlcNAc(b1-4)GlcNAc
Outline: as §1

[44] = molecular target: Neu5Ac(a2-3)Gal(b1-4)GlcNAc6S
Outline: as §1

[45] = molecular target: Neu5Ac(a2-3)Gal(b1-4)[Fuc(a1-3)]GlcNAc(b1-3)Gal
Outline: as §1

[46] = molecular target: Neu5Ac(a2-3)Gal(b1-4)[Fuc(a1-3)]GlcNAc(b1-3)GalNAc
Outline: as §1

[47] = molecular target: Neu5Ac(a2-3)Gal(b1-4)[Fuc(a1-3)]GlcNAc(b1-6)[Gal(b1-3)]GalNAc
Outline: as §1

[48] = molecular target: Neu5Ac(a2-3)GalNAc(b1-4)GlcNAc
Outline: as §1

[49] = molecular target: Neu5Ac(a2-3)[Neu5Ac(a2-6)]GalNAc
Outline: as §1

[50] = molecular target: Neu5Ac(a2-6)Gal(b1-3)GlcNAc(b1-3)[Gal(b1-4)GlcNAc(b1-6)]Gal(b1-4)Glc
Outline: as §1

[51] = molecular target: Neu5Ac(a2-6)Gal(b1-4)GlcNAc(b1-3)Gal(b1-4)GlcNAc(b1-3)Gal(b1-4)GlcNAc(b1-2)Man(a1-3)[Neu5Ac(a2-6)Gal(b1-4)GlcNAc(b1-3)Gal(b1-4)GlcNAc(b1-3)Gal(b1-4)GlcNAc(b1-2)Man(a1-6)]GalNAc
Outline: as §1

[52] = molecular target: Neu5Ac(b2-6)GalNAc
Outline: as §1

[53] = molecular target: Neu5Ac9Ac(a2-3)Gal(b1-4)GlcNAc
Outline: as §1

[54] = molecular target: Neu5Gc(a2-3)Gal(b1-4)GlcNAc
Outline: as §1

B1: CFEM-CGl (Candida glabrata), Q6FRS0 (protein)
chain: VLATPPACLLACVAQVSKQSSQCHTLNQVGCFCENENTAIKNCLDSICPNGNSDAAYTAFKNSCGDVGKAVASV
glycan array binding signal (z-score) [1]: -0.334 | glycan array binding signal (z-score) [2]: -0.163 | glycan array binding signal (z-score) [3]: -0.233 | glycan array binding signal (z-score) [4]: -0.168 | glycan array binding signal (z-score) [5]: 8.8 | glycan array binding signal (z-score) [6]: 0.206 | glycan array binding signal (z-score) [7]: -0.397 | glycan array binding signal (z-score) [8]: -0.609 | glycan array binding signal (z-score) [9]: -0.183 | glycan array binding signal (z-score) [10]: 4.55 | glycan array binding signal (z-score) [11]: -0.347 | glycan array binding signal (z-score) [12]: -0.484 | glycan array binding signal (z-score) [13]: -0.346 | glycan array binding signal (z-score) [14]: -0.153 | glycan array binding signal (z-score) [15]: 3.15 | glycan array binding signal (z-score) [16]: 2.81 | glycan array binding signal (z-score) [17]: 0.176 | glycan array binding signal (z-score) [18]: 6.73 | glycan array binding signal (z-score) [19]: 9.88 | glycan array binding signal (z-score) [20]: -0.248 | glycan array binding signal (z-score) [21]: -0.497 | glycan array binding signal (z-score) [22]: -0.165 | glycan array binding signal (z-score) [23]: 2.93 | glycan array binding signal (z-score) [24]: 4.99 | glycan array binding signal (z-score) [25]: 0.09 | glycan array binding signal (z-score) [26]: 0.84 | glycan array binding signal (z-score) [27]: -0.249 | glycan array binding signal (z-score) [28]: -0.249 | glycan array binding signal (z-score) [29]: -0.353 | glycan array binding signal (z-score) [30]: -0.457 | glycan array binding signal (z-score) [31]: -0.384 | glycan array binding signal (z-score) [32]: -0.628 | glycan array binding signal (z-score) [33]: 3.84 | glycan array binding signal (z-score) [34]: -0.264 | glycan array binding signal (z-score) [35]: -0.258 | glycan array binding signal (z-score) [36]: 0.197 | glycan array binding signal (z-score) [37]: -0.288 | glycan array binding signal (z-score) [38]: -0.003 | glycan array binding signal (z-score) [39]: -0.372 | glycan array binding signal (z-score) [40]: 0.752 | glycan array binding signal (z-score) [41]: -0.343 | glycan array binding signal (z-score) [42]: -0.12 | glycan array binding signal (z-score) [43]: -0.517 | glycan array binding signal (z-score) [44]: -0.111 | glycan array binding signal (z-score) [45]: -0.311 | glycan array binding signal (z-score) [46]: 3.44 | glycan array binding signal (z-score) [47]: 0.977 | glycan array binding signal (z-score) [48]: -0.449 | glycan array binding signal (z-score) [49]: -0.425 | glycan array binding signal (z-score) [50]: -0.355 | glycan array binding signal (z-score) [51]: 4.31 | glycan array binding signal (z-score) [52]: 0.161 | glycan array binding signal (z-score) [53]: -0.485 | glycan array binding signal (z-score) [54]: -0.194
